Laboratory results reported in PubChem BioAssay (NCI).
Compounds without any hit were thinned out: in the full panel of roughly 79,000, 15% have a hit. Active and inactive are the calls of the source. No stated cut-off is given here; in the data, active means growth inhibition above about 70%; inactive means the rest.

Legend:
[1] = NCI Yeast Anticancer Drug Screen. Data for the mec2-1 strain (AID 157); conditions: S. cerevisiae mec2-1 strain, hits give high values
Outline: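 Using mec2-1 yeast: add compound, measure growth, express inhibition versus vehicle-treated cultures.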

[2] = NCI Yeast Anticancer Drug Screen. Data for the rad14 strain (AID 159);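 further: 0% = growth of vehicle-treated control cultures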; conditions: S. cerevisiae rad14 strain growth inhibition, hits give high values
Outline: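 Vehicle-treated cultures served as the baseline for growth inhibition of a DNA repair-mutant yeast strain exposed to each compound.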

[3] = NCI Yeast Anticancer Drug Screen. Data for the sgs1 mgt1 strain (AID 161);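 further: 0% = growth of cultures given vehicle only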; conditions: S. cerevisiae sgs1 mgt1 strain, hits give high values
Outline: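 Yeast cells carrying a defined DNA-repair defect were exposed to test compounds. Growth inhibition was measured relative to vehicle-treated controls.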

[4] = NCI Yeast Anticancer Drug Screen. Data for the CLN2oe strain (AID 163);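 further: 0% = growth of vehicle-only control cultures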; conditions: S. cerevisiae CLN2oe strain, hits give high values
Outline: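 Whole-cell yeast growth assay. A strain engineered for altered cell-cycle control received compound, and inhibition relative to vehicle-treated cultures was recorded.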

[5] = NCI Yeast Anticancer Drug Screen. Data for the cln2 rad14 strain (AID 165);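 further: 0% = growth equal to vehicle treated cultures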; conditions: S. cerevisiae cln2 rad14 strain, hits give high values
Outline: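 Yeast strain cln2 rad14, bearing defects in cell cycle control and DNA repair, serves as the test system; values reflect growth inhibition compared with vehicle.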

[6] = NCI Yeast Anticancer Drug Screen. Data for the bub3 strain (AID 167); conditions: S. cerevisiae bub3 mutant strain, hits give high values
Outline: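 Inhibition values come from growth of compound-treated mutant yeast normalised to vehicle-treated controls.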

[7] = NCI Yeast Anticancer Drug Screen. Data for the wt2 strain (AID 169);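 further: 0% = growth of vehicle-treated yeast cultures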; conditions: S. cerevisiae wt2 strain growth inhibition, hits give high values
Outline: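 Treated yeast vs. vehicle-treated yeast: growth inhibition determined.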

[8] = NCI Yeast Anticancer Drug Screen. Data for the mlh1 strain (AID 171);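 further: 0% = growth of vehicle-treated control cultures of the same strain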; conditions: S. cerevisiae mlh1 strain growth inhibition, hits give high values
Outline: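 A yeast strain with a defined genetic lesion serves as the test organism. Cultures receive compound or vehicle, and growth is measured.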

[9] = NCI Yeast Anticancer Drug Screen. Data for the sgs1 strain (AID 173);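 further: 0% = growth of vehicle-only control cultures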; conditions: S. cerevisiae sgs1 mutant, hits give high values
Outline: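 A genetically defined yeast mutant is incubated with the test compound, and its growth is compared to that of the same strain given vehicle.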

[10] = NCI Yeast Anticancer Drug Screen. Data for the mlh1 rad18 strain (AID 175); conditions: S. cerevisiae mlh1 rad18 strain growth inhibition, hits give high values
Outline: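 Steps: expose repair-defective yeast to compound; measure growth; express inhibition against vehicle-treated controls.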

[11] = NCI Yeast Anticancer Drug Screen. Data for the rad18 strain (AID 177); conditions: S. cerevisiae rad18 mutant growth inhibition, hits give high values
Outline: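 Measured value is growth inhibition of a yeast strain bearing a DNA repair alteration, referenced to vehicle-treated cells.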

[12] = NCI Yeast Anticancer Drug Screen. Data for the rad52 strain (AID 147);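 further: 0% = growth of vehicle-treated control cultures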; conditions: S. cerevisiae rad52 mutant growth inhibition, hits give high values
Outline: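 Here a repair-compromised yeast strain receives each compound; its growth is then quantified and normalised to vehicle-only controls.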

[13] = NCI Yeast Anticancer Drug Screen. Data for the wt1 strain (AID 149);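 further: 0% = growth of vehicle-treated wt1 cultures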; conditions: S. cerevisiae wt1 strain (SPY 50644) growth inhibition, hits give high values
Outline: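 Vehicle-normalised growth inhibition; strain wt1; compound exposure.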

[14] = NCI Yeast Anticancer Drug Screen. Data for the mgt1 strain (AID 153); conditions: S. cerevisiae mgt1 mutant growth inhibition, hits give high values
Outline: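 Measured: inhibition of mgt1 yeast growth by compound, normalized to vehicle-treated cultures.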

[15] = NCI Yeast Anticancer Drug Screen. Data for the rad50 strain (AID 155);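 further: 0% = growth of vehicle-only cultures of the same strain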; conditions: S. cerevisiae rad50 strain growth inhibition, hits give high values
Outline: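 A DNA repair-deficient yeast mutant serves as the test organism; compound-induced growth inhibition is calculated against vehicle-treated cells.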

[16] = at 5.0 µM (retest, dose inferred, filed as 0.5)
[17] = at 50.0 µM (retest, dose inferred, filed as 5.0)

Measured: growth inhibition

S=C1SCN(C2CCCCC2)CN1C1CCCCC1
inactive: [1]; at 100.0 µM 58% | [2]; at 1.2 µM -31% | [2]; at 3.7 µM -25% | [2]; at 11.0 µM -24% | [2]; at 33.0 µM 2% | [2]; at 100.0 µM 45% | [3]; [16] 0% | [4]; at 1.2 µM -21% | [4]; at 3.7 µM -19% | [4]; at 11.0 µM -16% | [4]; at 33.0 µM -1% | [4]; at 100.0 µM 19% | [5]; [16] 10% | [5]; at 50.0 µM 31.1% | [6]; at 1.2 µM -18% | [6]; at 3.7 µM -10% | [6]; [16] 20% | [6]; at 11.0 µM -23% | [6]; at 33.0 µM 22% | [7]; at 1.2 µM -37% | [7]; at 3.7 µM -35% | [7]; at 11.0 µM -39% | [7]; at 33.0 µM -22% | [7]; at 100.0 µM 39% | [8]; at 1.2 µM -44% | [8]; at 3.7 µM -43% | [8]; at 11.0 µM -31% | [8]; at 33.0 µM -5% | [9]; at 1.2 µM -36% | [9]; at 3.7 µM -22% | [9]; at 11.0 µM -17% | [9]; at 33.0 µM 24% | [10]; [16] 34% | [10]; at 50.0 µM 49.1% | [11]; at 1.2 µM -57% | [11]; at 3.7 µM -38% | [11]; at 11.0 µM -39% | [11]; at 33.0 µM -3% | [11]; at 100.0 µM 64%
active: [3]; [17] 94% | [3]; at 50.0 µM 72.3% | [5]; [17] 81% | [6]; [17] 94% | [6]; at 50.0 µM 82.8% | [6]; at 100.0 µM 71% | [8]; at 100.0 µM 79% | [9]; at 100.0 µM 71% | [10]; [17] 99%

COc1nc2c(c(=O)n1C)N=C(c1ccccc1)[C@H](C(CC(=O)c1ccccc1)c1ccccc1)C(c1ccccc1)N2 (stereo partly specified)
inactive: [12]; at 1.2 µM -2% | [12]; at 3.7 µM 13% | [12]; at 11.0 µM 34% | [12]; at 33.0 µM 31% | [12]; at 100.0 µM 60% | [13]; at 1.2 µM -27% | [13]; at 3.7 µM -20% | [13]; at 11.0 µM -19% | [13]; at 33.0 µM 6% | [13]; at 100.0 µM 46% | [14]; at 1.2 µM -53% | [14]; at 3.7 µM -38% | [14]; at 11.0 µM -9% | [14]; at 33.0 µM 34% | [14]; at 100.0 µM 60% | [15]; at 1.2 µM 6% | [15]; at 3.7 µM 3% | [15]; [16] 65% | [15]; at 11.0 µM 5% | [15]; at 33.0 µM 21% | [15]; at 50.0 µM 52.4% | [15]; at 100.0 µM 55% | [1]; at 1.2 µM -16% | [1]; at 3.7 µM -9% | [1]; [16] 13% | [1]; at 11.0 µM -8% | [1]; at 33.0 µM -4% | [1]; at 50.0 µM 61.5% | [1]; at 100.0 µM 34% | [2]; at 1.2 µM -1% | [2]; at 3.7 µM -10% | [2]; at 11.0 µM -1% | [2]; at 33.0 µM 31% | [2]; at 100.0 µM 57% | [3]; [16] -14% | [3]; [17] 35% | [3]; at 50.0 µM 53.7% | [4]; at 1.2 µM 10% | [4]; at 3.7 µM 1% | [4]; at 11.0 µM 4% | [4]; at 33.0 µM 13% | [4]; at 100.0 µM 43% | [5]; [16] 2% | [5]; [17] -15% | [5]; at 50.0 µM 7.8% | [6]; at 1.2 µM -11% | [6]; at 3.7 µM -34% | [6]; [16] 0% | [6]; at 11.0 µM 9% | [6]; at 33.0 µM 18% | [6]; [17] 23% | [6]; at 50.0 µM 36.4% | [6]; at 100.0 µM 41% | [7]; at 1.2 µM -8% | [7]; at 3.7 µM -8% | [7]; at 11.0 µM -7% | [7]; at 33.0 µM 22% | [7]; at 100.0 µM 46% | [8]; at 1.2 µM -53% | [8]; at 3.7 µM -38% | [8]; at 11.0 µM -9% | [8]; at 33.0 µM 34% | [8]; at 100.0 µM 60% | [9]; at 1.2 µM -9% | [9]; at 3.7 µM -10% | [9]; at 11.0 µM 23% | [9]; at 33.0 µM 40% | [10]; [16] 14% | [10]; [17] 35% | [10]; at 50.0 µM 20.1% | [11]; at 1.2 µM 37% | [11]; at 3.7 µM 47% | [11]; at 11.0 µM 50% | [11]; at 33.0 µM 46% | [11]; at 100.0 µM 67%
active: [15]; [17] 94% | [1]; [17] 94% | [9]; at 100.0 µM 71%
